From PubChem BioAssay AID1347076 (National Center for Advancing Translational Sciences (NCATS), 2019)
Out of some 400,000 compounds screened, about 13,000 (3.2%) were called active. Inconclusive results (about 18%) are left out. Calls follow the shape of the dose curve; as a rule, active = well fitted cell-killing curve with a large enough effect; inconclusive = small, poorly fitted or top-dose-only effect, or effect the other way; inactive = flat fitted curve, though single readings scatter. This excerpt belongs to a sample that is enriched for actives.

assay: qHTS assay for MDR1-selective chemotherapeutics: Primary screen using the drug-selected MDR subline cells KB-V1; conditions: KB-V1 MDR cells viability, CellTiter-Glo, 72 h; series mostly up to 46.1 µM; activity change, negative = cytotoxicity: at the top concentration; also: nearly all actives have a fitted effect of over 60% in size
Procedure, shortened: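 Cells of the MDR subline KB-V1 are plated, dosed with compound at multiple concentrations, and incubated 72 h at 37 degrees C; CellTiter-Glo is then added and luminescence read after 10 min.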
% is scaled to controls: 0 for no effect and ±100 for the full control effect; potency is read from the fitted curve at half-maximal effect.

SMILES | activity change, negative = cytotoxicity | Potency
O=C(NC(Nc1nc2ccc([N+](=O)[O-])cc2s1)(C(F)(F)F)C(F)(F)F)c1ccccc1 |  | 0.517 µM (active)
Cc1ccc(NC(=O)c2oc3ccccc3c2C)c([N+](=O)[O-])c1 | -19.5% (inactive) | 
CC(=C/c1ccccc1)/C=N/NC(=O)c1cc(C)oc1C |  | 14.6 µM (active)
CN(CC(=O)Nc1cccc(F)c1)C(=O)C1=COCCO1 | 17.7% (inactive) | 
CCN1CCN(c2c(Cl)cccc2NC(=O)c2ccc(Br)o2)CC1 | -4.86% (inactive) | 
CCC(c1nnnn1C1CCCC1)N(Cc1cccs1)Cc1cc2cccc(C)c2[nH]c1=O (stereo unspecified) |  | 23.1 µM (active)
CCN(CC)c1nc(C#N)nc(OC)n1 | -5.8% (inactive) | 
O=C(NCCOc1ccccc1)c1ccccc1F | -0.571% (inactive) | 
COC(=O)c1ccc2nc(-c3ccc(Cl)cc3)c(Cc3cccc(F)c3)n2c1 | 13.5% (inactive) | 
COc1cc(C(=O)N(Cc2ccc(C(C)C)cc2)C2CCS(=O)(=O)C2)cc(OC)c1OC (stereo unspecified) | -15.3% (inactive) | 
COc1ccc(-c2ccc(=O)n(CC(=O)Nc3ccc(Br)cc3F)n2)cc1 | 5.96% (inactive) | 
COc1ccc(C)c(Cn2c(-c3nonc3N)nc3ccccc32)c1 |  | 2.31 µM (active)
CN(c1ccccc1)S(=O)(=O)c1ccc(NC(=O)COc2ccccc2)cc1 | -39.9% (inactive) | 
CC(C)C[C@H]1CNC(=S)N1C[C@H]1CCCN1C[C@H](Cc1ccc(O)cc1)N1C[C@H](Cc2ccc(O)cc2)N(CC2CCCCC2)C1=S | -8.38% (inactive) | 
COC(=O)c1ccccc1NS(=O)(=O)c1ccc2c(c1)CCCN2C(C)=O | 6.42% (inactive) | 
CCN(Cc1ccncc1)C(=S)Nc1ccccc1C | 12.6% (inactive) | 
CCc1nc2ccc(C(=O)NCc3ccc(OC)cc3)cn2c1N(CC)Cc1cccc(Br)c1 | -14.4% (inactive) | 
CC1(C(=O)NCc2ccccc2)CSCC(=O)N1CCCn1ccnc1 (stereo unspecified) | -1.64% (inactive) | 
COC(=O)c1c(NC(=O)C2CC(C)=C(C)CC2C(=O)O)sc2c1CCCCC2 (stereo unspecified) | 7% (inactive) | 
Cc1noc(C)c1C(=O)N1CCC1(C)C(=O)NS(=O)(=O)c1ccc(C#N)cc1 (stereo unspecified) | -16.6% (inactive) | 
O=C1c2cccc3cccc(c23)N1CN1CCN(c2ccccn2)CC1 |  | 5.8 µM (active)
O=C(COC(=O)CCc1ccc(S(=O)(=O)N2CCOCC2)cc1)Nc1cccc(Cl)c1 | 4.26% (inactive) | 
CC(=O)N1Cc2cc(C(=O)NCc3cccc(F)c3)nc(-c3cccc(C4=CCCCC4)c3)c2[C@H]1CCO | -10.4% (inactive) | 
Cc1ccc(Cc2c(-c3ccc(Cl)cc3)nc3c4ccccc4ccn23)cc1 | 0% (inactive) | 
CCN1CCCC1CNC(=O)c1ccc2c(c1)NC(=O)/C(=C\c1ccccc1F)S2 (stereo unspecified) | -4.63% (inactive) | 
COc1cccc(OCC(=O)NCCS(=O)(=O)N2CCN(c3ccccc3)CC2)c1 | -0.223% (inactive) | 

SMILES | activity change, negative = cytotoxicity | Potency
COc1ccc(C(C)(C)C)cc1NC(=O)CN(C)C1=NS(=O)(=O)c2ccccc21 | -22.1% (inactive) | 
CC(C)[C@H](NC(=O)c1ccccc1F)C(=O)Nc1cccc(S(=O)(=O)N2CCOCC2)c1 | -24.2% (inactive) | 
O=C(CSc1nnc(-c2cccnc2)n1CCc1ccccc1)NCc1ccccc1 | -3.79% (inactive) | 
CCOC(=O)c1ccc(NC(=O)Cc2cccs2)cc1 | -14.2% (inactive) | 
CCCNC(=O)c1cc(C2CCCN(C(=O)c3ccc4c(c3)CCO4)C2)on1 (stereo unspecified) | 2.38% (inactive) | 
OC[C@H]1O[C@@H](c2nc(-c3nc(-c4ccc(F)cc4)no3)cs2)[C@H](O)[C@@H](O)[C@H]1O | -0.61% (inactive) | 
C[C@H]1CN([C@@H](C)CO)C(=O)CCCn2cc(nn2)CO[C@@H]1CN(C)S(=O)(=O)c1ccccc1C#N | -13.8% (inactive) | 
COc1ccc(C(=O)/C=C/c2ccc(OC3CSC3)cc2)cc1 | -14.1% (inactive) | 
Cc1c(C(=O)Nc2ccccc2)sc2nc3n(c(=O)c12)CCCCC3 | 0% (inactive) | 
Cc1cccc(CC(=O)Nc2c3c(nn2-c2cccc(Cl)c2)CS(=O)C3)c1 (stereo unspecified) |  | 20.6 µM (active)
CCCCN(C(C)=O)c1ccc2c(c1)C1CC2CCN1Cc1ccccc1 (stereo unspecified) | 17.9% (inactive) | 
COc1ccc2cc(CNc3ccc(OC)c(OC)c3)c(=O)n(CC(=O)Nc3ccccc3F)c2c1 | -29.6% (inactive) | 
COCCNCCOCCOc1cccc(OC)c1 | 7.45% (inactive) | 
O=S(=O)(NCC(c1ccco1)N1CCOCC1)c1cc(F)ccc1F (stereo unspecified) | 8.46% (inactive) | 
CCc1ccc(-c2nn(-c3ccccc3C)cc2C(=O)N2CCN(C3CCS(=O)(=O)C3)CC2)cc1 (stereo unspecified) |  | 14.6 µM (active)
COC(=O)c1ccc(COc2ccc(/C=N/NC(=O)C(=O)Nc3ccc(OC)cc3)cc2OC)o1 | -3.79% (inactive) | 
Cc1cccc(Nc2nc(C)nc(N)c2S(=O)(=O)c2ccccc2)c1 | -14.7% (inactive) | 
Cc1ccc(S(=O)(=O)N2CCOCC2)cc1C(=O)NC(=S)N(Cc1ccccc1)C(C)C |  | 11.6 µM (active)
O=C(Nc1ccc(N2CCOCC2)cc1)c1cccc2c(-c3ccc(F)c(F)c3)coc12 | -1.2% (inactive) | 
COc1cccc(CC(=O)N2CCCC(CCC(=O)N3CCN(c4ccccn4)CC3)C2)c1 (stereo unspecified) | -10.8% (inactive) | 
O=C(c1cc(-c2ccc(Cl)cc2)on1)N1CCN(c2ccccc2)CC1 | -1.64% (inactive) | 
COCCNC(=O)c1ccc2c(c1)N=C(C)c1cc(C)ccc1S2 |  | 0.92 µM (active)
Cc1ccc(NC(=O)Nc2cccnc2)cc1 | -4.27% (inactive) | 
COc1ccc(Cl)cc1C(=O)Nc1ccc(N(C)C(C)=O)cc1 |  | 16.4 µM (active)
Cc1ccc(S(=O)(=O)N(C)C)cc1NC(=O)/C=C/c1cccs1 |  | 14.6 µM (active)
Cc1ccc(S(=O)(=O)Oc2ccc(/C=N/NC(=O)c3ccncc3)cc2)cc1 | -2.26% (inactive) | 

SMILES | activity change, negative = cytotoxicity | Potency
COc1ccc(C(=O)NCC[N+](C)(C)C)cc1 | 4.17% (inactive) | 
COc1cccc(NC(=O)Nc2ccc3c(c2)N(C)C(=O)c2ccccc2S3)c1 | -27% (inactive) | 
O=C(Nc1ccccn1)c1sc2ccc([N+](=O)[O-])cc2c1Cl | -9.59% (inactive) | 
CC1CCCCN1S(=O)(=O)c1ccc(F)c(C(=O)Nc2ccccc2C(F)(F)F)c1 (stereo unspecified) | -13.5% (inactive) | 
COc1ccc(C(C)(O)c2nc(-c3ccc(C)c(C)c3)cs2)cc1 (stereo unspecified) | 8.75% (inactive) | 
Cc1cccc(C(=O)N[C@H](C(=O)NCc2cccs2)C(C)C)c1 |  | 9.2 µM (active)
CCOc1ccc(NS(=O)(=O)c2ccc(C(=O)NCC3CCCO3)cc2)cc1 (stereo unspecified) | -27.3% (inactive) | 
CCC(=O)N1CCc2cc(Br)c(S(=O)(=O)NCCN3CCCCC3CC)cc21 (stereo unspecified) |  | 10.3 µM (active)
S=C(NCc1ccc(Cl)cc1)NC12CC3CC(CC(C3)C1)C2 |  | 16.4 µM (active)
CC(=O)c1cccc(-c2cnc3c(NC=O)cc(-c4cccc(C(=O)N(C)C)c4)cn23)c1 | 14.1% (inactive) | 
O=C(OCc1cn([C@H]2C[C@H](c3ccccc3)N(C(=O)c3cccs3)C[C@@H]2O)nn1)c1ccccc1 | 13.1% (inactive) | 
COc1cccc(C(=O)NC(=O)Nc2ccc(-c3cc(C(F)(F)F)nn3-c3ccccc3)cc2)c1 | 9.8% (inactive) | 
O=C(NCc1ccccc1)C1CCCN(S(=O)(=O)c2cccs2)C1 (stereo unspecified) | -11.5% (inactive) | 
C[C@@H]1CN([C@H](C)CO)S(=O)(=O)c2ccc(C#C[C@@H](C)O)cc2O[C@@H]1CN(C)Cc1ccc(-c2ccccc2)cc1 | -1.21% (inactive) | 
NC(=O)Cc1nc2scc(-c3ccc(Cl)cc3)c2c(=O)[nH]1 | 34.2% (inactive) | 
COc1cc(C)c(CN2CCN(C(=O)CCC(=O)c3ccc(C)s3)CC2)cc1OC | -26.6% (inactive) | 
Cc1cc(C)c2[nH]c(=O)c(CN(Cc3ccccc3)C(=S)NCCCN(C)C)cc2c1 | 20.3% (inactive) | 
CC1(C(=O)NCC2CCOCC2)Cc2c(-c3cccc(C(N)=O)c3)ccnc2O1 (stereo unspecified) | 3.72% (inactive) | 
O=C(CNC(=O)c1ccc(Br)o1)Nc1ccccc1 | 16% (inactive) | 
C=CCOC(=O)c1ccccc1C(=O)OCC=C | 28.4% (inactive) | 
CC(C)c1ccc(NC(=O)c2cc(S(=O)(=O)N3CCc4ccccc4C3)ccc2F)cc1 | -14.2% (inactive) | 
CCOC(=O)C1=C(c2ccccc2)Nc2ncnn2C1c1ccc(Cl)cc1 (stereo unspecified) | -0.799% (inactive) | 
CC(C)(C)c1ccc(C(=O)C[N+]2(C)CCCc3ccccc32)cc1 (stereo unspecified) | 0.231% (inactive) | 
CC(=O)Cn1cnc2c(cnn2-c2ccccc2)c1=O | 2.75% (inactive) | 
COC(=O)c1ccccc1NC(=O)c1cnn(-c2ccc(F)cc2)c1-n1cccc1 | -36.6% (inactive) | 
CC[C@H]1CN2CCc3cc(OC)c(OC)cc3[C@@H]2C[C@@H]1C[C@H]1NCCc2cc(OC)c(OC)cc21 |  | 5.17 µM (active)

SMILES | activity change, negative = cytotoxicity | Potency
CC1(C)Cc2cccc(OCC(N)=O)c2O1 | 5.68% (inactive) | 
COc1ccc(CN2C(=O)C(CC(=O)NC3CCCCC3)CC(C(=O)N3CCOCC3)=C2C)cc1 (stereo unspecified) | -2.91% (inactive) | 
COc1ccc(OCCCn2c(C)nc3cc(C)c(C)cc32)cc1 | -11.1% (inactive) | 
COC(=O)c1cnn(-c2ccc(C(=O)Nc3ccc(OC(F)(F)F)cc3)cc2)c1N | 1.13% (inactive) | 
C[C@@H]1CN([C@H](C)CO)C(=O)CCCn2nncc2CO[C@@H]1CN(C)C(=O)OCc1ccccc1 | -11% (inactive) | 
CCOC(=O)N1CCN(C(c2cccnc2)c2ccc3cccnc3c2O)CC1 (stereo unspecified) |  | 16.4 µM (active)
Cc1ccc(S(=O)(=O)N2CC3C(=O)C[C@@H](c4ccccc4Cl)N(S(=O)(=O)c4ccc(C)cc4)C3CC2c2ccccc2)cc1 (stereo partly specified) | -27.9% (inactive) | 
O=C(NNC(=O)c1cc2c(s1)CCCC2)c1ccccc1 | 14.5% (inactive) | 
CCN(C(=O)Nc1cccc2ccccc12)c1ccccc1 | -1.11% (inactive) | 
Cc1ccc2nc(-c3cccnc3)c(NC3CCCC3)n2c1 |  | 2.59 µM (active)
Cc1ccc(S(=O)(=O)N[C@H](CO)C(C)C)cc1 | -2.47% (inactive) | 
O=C(CCNC(=O)c1ccccc1)Nc1nc2ccccc2s1 | -7.25% (inactive) | 
COc1ccc(C(CNCC(=O)Nc2ccccc2F)N(C)C)cc1 (stereo unspecified) | -28% (inactive) | 
Cc1ccc(C=O)c([B-](F)(F)F)c1 | -1.5% (inactive) | 
COc1cc2c3c(c1)/C(=C1/SC(=S)NC1=O)C(=O)N3C(C)(C)C=C2C |  | 9.2 µM (active)
Cc1ccc(Cc2c(-c3ccc(C)cc3)nc3c4ccccc4ccn23)cc1 | 2.79% (inactive) | 
CN(c1ccccc1)S(=O)(=O)c1ccc(C(=O)N2CCN(c3ccccc3Cl)CC2)cc1 | -14.5% (inactive) | 
Cc1ccc2[nH]c(=O)c(CN(CCCN(C)C)C(=O)Nc3cccc(Cl)c3)cc2c1 |  | 18.4 µM (active)
COc1ccc(C(=O)NC2CC(C)(C)Cc3c2cnn3-c2ccccc2)c(OC)c1 (stereo unspecified) | -23.7% (inactive) | 
Cc1ccc(Cn2c(=O)n(CCCC(=O)NCc3ccccc3Cl)c(=O)c3ccccc32)cc1 | -1% (inactive) | 
CC(C)Cn1cc(-c2cncc3nccn23)cn1 | 3.33% (inactive) | 
Cc1nnc(SCC(=O)N2CCN(c3ccccc3)CC2)n1-c1ccccc1 | -5.39% (inactive) | 
S=c1[nH]c(=S)c2n[nH]nc2[nH]1 | -23.8% (inactive) | 
